PAX8 inh HTS = inhibitors of PAX8 transcriptional activity in RMG-I cells. RMG-I TPO-luciferase reporter, SteadyGlo, 24 h. inhibition, % at 12.6 µM. hit rate 1.2% among 360,000. AID 652154;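 active = mean replicate inhibition at least 60% with every replicate also reaching 60%; inconclusive = only one of the two criteria is met; inactive = mean below 60% and not all replicates reaching 60%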;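 note: luciferase light reporting Pax8 driven TPO promoter activity; plate controls were median of neutral control wells for no effect and mitoxantrone controls for full effect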
EWS-Fli inh = inhibitors of EWS/Fli oncoprotein transcriptional activity. A673 NR0B1-luciferase reporter, viability-normalised. inhibition, % at 12.6 µM. hit rate 0.67% among 350,000. AID 651661;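 active = mean inhibition of at least 50% after viability correction, with every replicate also passing that limit; inconclusive = mean reaches 50% but only one of two replicates passes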;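 note: firefly luciferase signal divided by Alamar Blue viability fluorescence both relative to DMSO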
Shn3 inh set2 = reduces Shn3 3'UTR luciferase signal in osteoblasts; inhibition, % at 12.5 µM; Clone20 osteoblast Shn3 3'UTR firefly luciferase, 24 h; hit rate 0.52% among 360,000;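 active = mean inhibition of at least 75% with every replicate also reaching 75%; inconclusive = mean inhibition at least 75% but some replicate below; inactive = mean inhibition below 75%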;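 note: 0% = median of neutral control wells and 100% = pilot-screen positive control compound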
LGR2 antag = inhibitors of bursicon-induced Drosophila LGR2 receptor cAMP signaling; inhibition, % at 9.99 µM; HEK293 LGR2, CRE-luciferase, bursicon-stimulated, 4 h; hit rate 0.35% among 380,000; AID 720647;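 active = drop in luminescence signal, shown as inhibition above about 50% in the replicate tests, limit read from the data, passing the limit was not always enough; inconclusive = probably only some replicates passing the limit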;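 note: agonist challenge used bursicon conditioned medium at about half maximal strength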
EBV LMP1 NFkB = Epstein-Barr LMP1 NF-kappaB reporter inhibition; AID 504558; LMP1-induced NF-kappaB luciferase reporter cells, luminescence; hit rate 0.69% among 350,000; inhibition, % at 12.5 µM; in the data active = inhibition above about 41%; inconclusive = no clear call, values can overlap the other calls;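 note: 0% = neutral control wells and 100% = reference inhibitor control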
MITF TRPM1 inh = MITF TRPM1 promoter inhibition in SK-MEL-5 cells. SK-MEL-5 TRPM1 promoter luciferase, 24 h. inhibition, % at 12.5 µM. hit rate 0.83% among 330,000;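 active = mean inhibition across replicates of 60% or more, whatever share of single replicates reaches that level; inconclusive = some that reach 60%, reason not given; inactive = mean inhibition across replicates below 60%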
Starred values were filed as active, the others as inactive; ? = inconclusive; . = not tested or not shown. Most compounds without a hit are left out; they make up all but 2.2% or so of the library.

SMILES	PAX8 inh HTS	EWS-Fli inh	Shn3 inh set2	LGR2 antag	EBV LMP1 NFkB	MITF TRPM1 inh
CC1=Nc2cc(C(=O)O)ccc2Sc2ccc(Br)cc21	15	0	-1	-5	1	14
Cc1ccc(/C=C2/C(=O)ON=C2c2ccccc2)o1	-14	22	57	13	-14	71*
Cc1cccc(NC(=O)Cn2cc(C(=O)C3CC3)c3ccccc32)c1C	17	10	87*	-14	15	6
Cc1ccc(-c2nc(NC(=O)c3nn(C)cc3[N+](=O)[O-])sc2C)cc1	.	58*	93*	44	-15	85*
COc1ccc(S(=O)(=O)Nc2ccc3c(c2)CC(=O)N([C@@H](C)CO)C[C@@H](C)[C@H](CN(C)Cc2ccc(C(F)(F)F)cc2)O3)cc1	111*	42	.	21	.	.
C[C@@H]1CCCCO[C@@H](CN(C)Cc2ccc(C(F)(F)F)cc2)[C@H](C)CN([C@H](C)CO)C(=O)c2cc(NC(=O)Nc3ccccc3)ccc2O1	78*	10	.	1	.	.
Cc1ccc(S(=O)(=O)N(C)C[C@H]2Oc3ccc(NC(=O)Nc4c(C)noc4C)cc3CC(=O)N([C@H](C)CO)C[C@@H]2C)cc1	-6	2	.	-4	.	.
COc1ccc(S(=O)(=O)N(C)C[C@@H]2OCCCC[C@H](C)Oc3ccc(NC(=O)Nc4ccc(F)cc4)cc3C(=O)N([C@H](C)CO)C[C@H]2C)cc1	67*	19	.	17	.	.
Cc1cc(=O)oc2ccc(OC(=O)CN3C(=O)c4cccc([N+](=O)[O-])c4C3=O)cc12	147*	4	-1	.	0	-6
CCCCCc1cc(=O)oc2c(C(CCN3CCCCC3)c3cc(OC)c(OC)c(OC)c3)c(OC)cc(OC)c12 (stereo unspecified)	79*	?	14	.	6	89*
CCOc1ccc(Br)cc1/C(C)=N\NC1=NCCN1	.	.	77	.	80*	33
CC(C)(C)OC(=O)NCCCC[C@@H](C(=O)NCCCCCCCCCCC(=O)N1CCN(C(=O)OC(C)(C)C)CC1)n1cc(CCO)nn1	20	18	63	21	1	15
C[C@@H]1CCCCO[C@H](CN(C)Cc2ccccc2)[C@@H](C)CN([C@@H](C)CO)C(=O)c2cc(NC(=O)c3ccncc3)ccc2O1	5	.	.	6	.	.
CC(=NCCN1CCN(C(C)=C2C(=O)c3ccccc3C2=O)CC1)C1=C(O)CC(C)(C)CC1=O	101*	-2	2	11	-23	8
CC1(Cc2ccc(OC(F)(F)F)cc2)C(=O)Nc2ccc(S(=O)(=O)NC3CCCCC3)cc21 (stereo unspecified)	90*	6	2	?	.	.
CCCc1cn([C@H]2C[C@@H]3O[C@H](CO)CC[C@@H]3O[C@@H]2CCc2ccc(-c3ccccc3C#N)cc2)nn1	4	-1	.	.	.	.
COc1ccc(C(=O)Nc2cccc(-c3ccc4nncn4n3)c2)cc1	5	-2	-4	-8	-2	-6
O=C(N/N=C/c1ccc([N+](=O)[O-])s1)c1ccccc1	20	63*	32	16	17	105*
Cc1nn(CC(=O)NCCCN2CCC(Cc3ccccc3)CC2)c(=O)c2cc(-c3ccccc3)nn12	-1	.	-4	-3	-22	?
O=C(CCNc1cccc(F)c1)c1cc2ccccc2o1	8	-7	-7	-38	46*	-8
O=C(NOCc1ccccc1)c1ccc(Cl)cc1Cl	11	50	24	82*	46*	11
C[C@@H]1CCCCO[C@H](CN(C)S(=O)(=O)c2ccc(Cl)cc2)[C@H](C)CN([C@@H](C)CO)C(=O)c2cc(N(C)C)ccc2O1	77*	-1	.	-9	.	.
COc1ccc(-c2ccc3c(c2)[C@H]2[C@H](CCN2S(=O)(=O)c2ccccc2C)[C@H](CO)N3C)cc1	69*	12	.	19	.	.
COc1ccccc1NC(=O)c1ccccc1NC(=O)c1ccccn1	-1	-18	-11	2	11	0
Cc1nnc(-c2ccc(Oc3ccc(Cl)cc3)c([N+](=O)[O-])c2)o1	-3	11	5	0	4	19
SMILES	PAX8 inh HTS	EWS-Fli inh	Shn3 inh set2	LGR2 antag	EBV LMP1 NFkB	MITF TRPM1 inh
COc1ccc(S(=O)(=O)NCc2ccco2)cc1C(=O)N1CCOCC1	0	0	-43	-6	2	.
COc1ccc(/C=c2/sc3n(c2=O)C(c2ccccc2OC)C2=C(N=3)c3ccccc3CC2)cc1O (stereo unspecified)	93*	.	10	.	-20	34
C[C@H]1CCCCO[C@H](CN(C)Cc2ccc(C(F)(F)F)cc2)[C@@H](C)CN([C@@H](C)CO)C(=O)c2cc(NC(=O)c3ccncc3)ccc2O1	28	14	.	2	.	.
CCOc1cc(/C=C2\C(=O)ON=C2C)ccc1OCc1ccccc1	-18	.	91*	-7	6	49
CCOC(=O)C1=C(CCl)NC(=O)NC1c1ccc2c(c1)OCO2 (stereo unspecified)	6	21	5	9	-6	69*
CC(C)CN1CCN(C(=O)COC(=O)c2ccc(S(C)(=O)=O)c([N+](=O)[O-])c2)CC1	112*	34	75	23	.	.
O=C(NC(=S)N1CCN(Cc2ccc3c(c2)OCO3)CC1)c1ccc(Cl)cc1	7	3	23	10	1	17
COc1ccc(CN(C)C[C@H]2OCCCC[C@@H](C)Oc3ccc(NC(=O)NC(C)C)cc3C(=O)N([C@@H](C)CO)C[C@H]2C)cc1	5	-1	.	10	.	.
Cc1noc(C)c1S(=O)(=O)Nc1ccc2c(c1)C(=O)N([C@@H](C)CO)C[C@H](C)[C@H](CN(C)S(=O)(=O)c1cccs1)OCCCC[C@@H](C)O2	2	5	.	9	.	.
COc1ccc(NC(=O)C[C@H]2C(=O)N(c3ccc(OC)cc3)C[C@@H]2C)cc1	101*	0	-7	12	0	.
CC(=O)c1c(C)[nH]c(C(=O)COC(=O)CCCOc2ccccc2)c1C	-6	-5	-1	3	-3	-2
COc1cccc(S(=O)(=O)N(C)C[C@@H]2OCc3ccccc3-c3c(n(C)c4ccccc34)C(=O)N([C@H](C)CO)C[C@H]2C)c1	44	20	.	0	.	.
COc1ccc(C(=O)c2c(C(F)(F)F)oc3c2C(=O)c2ccccc2C3=O)cc1	.	.	97*	.	85*	105*
O=C(Cc1ccccc1)Nc1ccc(NC(=O)c2ccco2)nc1	-186	.	-25	.	-33	-63
COc1ccc(S(=O)(=O)N2c3ccccc3OCC2C(C)(C)C)cc1 (stereo unspecified)	17	58*	-15	18	-6	-5
COc1ccc(-c2cnc3c(NC=O)cc(-c4cc(OC)c(OC)c(OC)c4)cn23)cc1OC	31	28	23	-1	.	.
C[C@H](CO)N1C[C@H](C)[C@H](CN(C)S(=O)(=O)c2ccc(Cl)cc2)Oc2c(NC(=O)NC3CCCCC3)cccc2C1=O	92*	20	.	.	.	.
Cc1ccc(NC(=O)CSc2nnc(NC(=O)C(C)C)s2)c(C)c1	-5	4	9	-7	63*	0
COc1cc(Cl)c(NC2=CC(=O)C(=O)c3ccccc32)c(OC)c1	95*	5	19	-13	1	96*
